Several values for one entry are separate records, joined by “and”; a condition that tells them apart may be missing. Identical values can stand only once. Results filed as inconclusive are left out. The source holds several records for some structures; these can differ, active in one and inactive in another. Activity calls are given as the source filed them. How the source made its calls, unless noted: active means hit-call score of the fitted dose curve at least 0.9, where 1 is the maximum; inactive means score below 0.9.
Experiments:
[1] = read-out: Interleukin-8 (IL8), CXCL8 (gene 3576); assay: BSK_BE3C_IL8: BioMAP Diversity Plus: BE3C Assay for Interleukin-8 (IL8) Biomarker Activity (AID 2284280); conditions: primary human bronchial epithelial cells
In short: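 Primary human bronchial epithelial cells (BE3C system) exposed 24 h; IL-8 measured by ELISA and fitted in positive direction versus DMSO. Overt cytotoxicity assessed by SRB total-protein staining in parallel cultures.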

[2] = read-out: Epidermal growth factor receptor (EGFR), EGFR (gene 1956); assay: BSK_BE3C_EGFR: BioMAP Diversity Plus: BE3C Assay for Epidermal growth factor receptor (EGFR) Biomarker Activity (AID 2284281); conditions: primary human bronchial epithelial cells
In short: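 Human primary bronchial epithelial cells (BE3C system) dosed with chemicals; EGFR measured by ELISA at 24 h, fitted in the positive direction relative to DMSO. Cytotoxicity tracked in parallel cultures by SRB total-protein staining.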

[3] = read-out: KRT18 (gene 3875); assay: BSK_BE3C_Keratin818: BioMAP Diversity Plus: BE3C Assay for Keratin 818 Biomarker Activity (AID 2284282); conditions: primary human bronchial epithelial cells
In short: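 Chemicals are added to human lung bronchial epithelial primary cells (BE3C system) and incubated 24 h. Keratin 8/18 is then measured by ELISA, with parallel SRB total-protein staining gauging overt cytotoxicity.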

[4] = read-out: Matrix Metallopeptidase 9 (MMP9), MMP9 (gene 4318); assay: BSK_BE3C_MMP9: BioMAP Diversity Plus: BE3C Assay for Matrix Metallopeptidase 9 (MMP9) Biomarker Activity (AID 2284283); conditions: primary human bronchial epithelial cells
In short: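 Human primary bronchial epithelial cells exposed 24 h to compound. MMP9 quantified by ELISA. SRB total-protein staining of parallel cultures assesses cytotoxicity. Positive-direction fit relative to DMSO.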

[5] = read-out: Plasminogen activator inhibitor-1 (PAI1), SERPINE1 (gene 5054); assay: BSK_CASM3C_PAI1: BioMAP Diversity Plus: CASM3C Assay for Plasminogen activator inhibitor-1 (PAI1) Biomarker Activity (AID 2284284); conditions: primary human coronary artery smooth muscle cells;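 further: PAI-1 protein level measured by ELISA 24 h after dosing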
[6] = read-out: Monocyte Chemoattractant Protein-1 (MCP1), CCL2 (gene 6347); assay: BSK_hDFCGF_MCP1: BioMAP Diversity Plus: hDFCGF Assay for Monocyte Chemoattractant Protein-1 (MCP1) Biomarker Activity (AID 2284285); conditions: primary human foreskin fibroblasts
In short: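 Human foreskin fibroblasts (hDFCGF system) were exposed to compound and secreted MCP-1 was measured by ELISA after 24 hours. Activity was fitted relative to DMSO. Cytotoxicity was checked by SRB total-protein staining in parallel cultures.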

[7] = read-out: Intercellular Adhesion Molecule 1 (ICAM1), ICAM1 (gene 3383); assay: BSK_hDFCGF_ICAM1: BioMAP Diversity Plus: hDFCGF Assay for Intercellular Adhesion Molecule 1 (ICAM1) Biomarker Activity (AID 2284287); conditions: primary human foreskin fibroblasts
In short: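 Primary human foreskin fibroblasts (hDFCGF system) dosed with chemical; ICAM-1 quantified by ELISA at 24 h relative to DMSO. Parallel SRB total-protein staining to assess overt cytotoxicity.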

[8] = read-out: CD40, CD40 (gene 958); assay: BSK_IMphg_CD40: BioMAP Diversity Plus: IMphg Assay for CD40 Biomarker Activity (AID 2284288); conditions: primary human endothelial cells with macrophages
In short: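 Venular endothelial cells co-cultured with macrophages (human primary), CD40 measured by ELISA 24 h after dosing. Positive-direction fit vs DMSO baseline; cytotoxicity tracked by SRB total-protein staining in parallel cultures.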

[9] = read-out: TIMP metallopeptidase inhibitor 2 (TIMP2), TIMP2 (gene 7077); assay: BSK_hDFCGF_TIMP2: BioMAP Diversity Plus: hDFCGF Assay for TIMP metallopeptidase inhibitor 2 (TIMP2) Biomarker Activity (AID 2284289); conditions: primary human foreskin fibroblasts
In short: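 Primary human foreskin fibroblasts in the hDFCGF system, dosed for 24 h; TIMP-2 level measured by ELISA, fitted in the positive direction against DMSO; cytotoxicity checked in parallel by sulforhodamine B total protein staining.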

[10] = read-out: Interleukin-1 alpha (IL1a), IL1A (gene 3552); assay: BSK_IMphg_IL1a: BioMAP Diversity Plus: IMphg Assay for Interleukin-1 alpha (IL1a) Biomarker Activity (AID 2284290); conditions: primary human endothelial cells with macrophages
In short: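 Human venular endothelial cells co-cultured with macrophages, IMphg system. IL-1α is measured by ELISA 24 h after dosing and fitted in the positive direction against DMSO. Cytotoxicity is assessed by SRB staining of parallel cultures.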

[11] = read-out: E-selectin (Homo sapiens) (UniProt P16581); assay: BSK_IMphg_ESelectin: BioMAP Diversity Plus: IMphg Assay for Eselectin Biomarker Activity (AID 2284291); conditions: primary human endothelial cells with macrophages
In short: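 Human venular endothelial cell–macrophage co-culture, E-selectin measured by ELISA 24 h after chemical dosing. Signal fitted in the positive direction against DMSO as negative control and baseline.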

[12] = read-out: Macrophage colony-stimulating factor (MCSF), CSF1 (gene 1435); assay: BSK_IMphg_MCSF: BioMAP Diversity Plus: IMphg Assay for Macrophage colony-stimulating factor (MCSF) Biomarker Activity (AID 2284293); conditions: primary human endothelial cells with macrophages
In short: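 Co-culture of human venular endothelial cells and macrophages, 24 hours of chemical exposure. M-CSF quantified by ELISA, with parallel SRB total-protein staining for cytotoxicity; activity fitted relative to DMSO.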

[13] = read-out: Interleukin-10 (IL10), IL10 (gene 3586); assay: BSK_IMphg_IL10: BioMAP Diversity Plus: IMphg Assay for Interleukin-10 (IL10) Biomarker Activity (AID 2284294); conditions: primary human endothelial cells with macrophages
In short: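 Human venular endothelial cells cocultured with macrophages, dosed 24 h; IL-10 measured by ELISA, activity relative to DMSO. Cytotoxicity assessed in parallel cultures by sulforhodamine B total-protein staining.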

[14] = BSK_IMphg_SRB.Mphg: Macrophage Viability Assessment in the BioMAP Diversity Plus: IMphg Assay (AID 2284295); conditions: primary human endothelial cells with macrophages
In short: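 Venular endothelial cells co-cultured with macrophages, read 24 h after dosing. Total protein measured by 0.1% SRB staining after 10% TCA fixation, absorbance at 560 nm. Fitted in positive direction against DMSO baseline.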

[15] = read-out: Thrombomodulin, THBD (gene 7056); assay: BSK_LPS_Thrombomodulin: BioMAP Diversity Plus: LPS Assay for Thrombomodulin Biomarker Activity (AID 2284296); conditions: primary human HUVEC with PBMC
In short: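 Human umbilical vein endothelial cells co-cultured with PBMC and stimulated with LPS; cell-surface thrombomodulin measured by ELISA 24 hours after compound. Gain or loss versus DMSO; cytotoxicity checked by SRB staining in parallel cultures.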

[16] = system: IYD (gene 389434); assay: CCTE_GLTED_hIYD: CCTE's human Iodotyrosine Deiodinase (xIYD) Inhibition Assay, Great Lakes Toxicology and Ecology Division (GLTED) Lab (AID 2284317; active means hit-call score of the fitted dose curve at least 0.9, where 1 is the maximum;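 further: cell-free human IYD enzyme made in baculovirus insect cells; iodide freed from monoiodotyrosine measured by cerium arsenite color change at 420 nm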)
In short: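 Absorbance change at 420 nm from the iodide-catalysed cerium-arsenic reaction reports free iodide released by human IYD from monoiodotyrosine. Enzyme, substrate and chemical are incubated 3 h; loss of signal is fitted relative to DMSO baseline.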

[17] = CCTE_Mundy_HCI_iCellGluta_NOG_NeuriteLength: CCTE's Neurite Outgrowth Assay in iCellGluta cells for Neurite Length, Mundy Lab (AID 2284318; active means hit-call score of the fitted dose curve at least 0.9, where 1 is the maximum)
In short: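 Automated high-content imaging of betaIII-tubulin (Alexa Fluor-488) and Hoechst-stained cells gave neurite length, normalized to the DMSO baseline.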

[18] = read-out: CD69, CD69 (gene 969); assay: BSK_LPS_CD69: BioMAP Diversity Plus: LPS Assay for CD69 Biomarker Activity (AID 2284303); conditions: primary human HUVEC with PBMC
In short: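 Human umbilical vein endothelial cells co-cultured with PBMC under LPS stimulation, chemical exposure 24 h; cell-surface CD69 measured by ELISA and fitted in the positive direction versus DMSO.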

Measured: AC50

Chain of E-selectin (Homo sapiens) (P16581 whole entry, looked up): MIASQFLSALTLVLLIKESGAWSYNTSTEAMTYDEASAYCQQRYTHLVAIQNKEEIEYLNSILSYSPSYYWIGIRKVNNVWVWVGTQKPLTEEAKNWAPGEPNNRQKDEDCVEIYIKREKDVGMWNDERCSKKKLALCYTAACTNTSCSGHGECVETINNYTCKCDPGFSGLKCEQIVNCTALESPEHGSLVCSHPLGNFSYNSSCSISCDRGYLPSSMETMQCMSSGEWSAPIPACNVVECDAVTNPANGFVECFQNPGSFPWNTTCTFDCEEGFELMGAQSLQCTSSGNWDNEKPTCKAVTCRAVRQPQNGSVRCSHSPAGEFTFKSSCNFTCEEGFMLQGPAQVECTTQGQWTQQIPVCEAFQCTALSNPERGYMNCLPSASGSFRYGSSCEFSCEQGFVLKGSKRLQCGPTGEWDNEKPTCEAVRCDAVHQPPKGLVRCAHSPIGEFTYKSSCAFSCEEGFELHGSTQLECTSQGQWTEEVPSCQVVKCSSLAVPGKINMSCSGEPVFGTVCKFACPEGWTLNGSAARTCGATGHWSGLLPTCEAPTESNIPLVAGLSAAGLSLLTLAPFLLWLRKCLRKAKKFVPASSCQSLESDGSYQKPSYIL

O=C(O)CCC(F)(F)C(F)(F)C(F)(F)C(F)(F)C(F)(F)C(F)(F)C(F)(F)F
active: [11] 2.27 µM and 1.87 µM | [13] 3.33 µM | [14] 4.29 µM | [16] 160 µM
inactive: [1] | [2] | [3] | [4] | [5] | [6] | [7] | [8] | [9] | [10] | [12] | [14] | [15] | [17]

CCCCCCCCCCCCC[N+](C)(C)Cc1ccccc1
active: [16] 70.8 µM

O=C(F)C1(F)C(F)(F)C(F)(F)C(F)(F)C(F)(F)C1(F)F
not listed: [16] | [18]
inactive: all other assays above

O=C(Cl)C(F)(F)C(F)(F)C(F)(F)C(F)(F)C(F)(F)C(F)(F)F
inactive: [1] | [2] | [3] | [4] | [5] | [6] | [7] | [8] | [9] | [10] | [11] | [12] | [13] | [14] | [15]
active: [13] 7.98 µM and 7.26 µM

COC(F)(C(F)F)C(F)(F)F (centres undefined)
not listed: [16] | [17]
inactive: all other assays above

CCCCCCCC/C=C\CCCCCCCC(=O)OCC(O)CO (centres undefined)
active: [16] 68.1 µM

CCOC(=O)CC(=O)C(F)(F)C(F)(F)F
not listed: [16] | [17] | [18]
inactive: all other assays above

OCC(F)(F)C(F)(F)C(F)(F)C(F)(F)C(F)(F)C(F)(F)C(F)(F)C(F)(F)CO
active: [1] 19.7 µM and 5.95 µM | [2] 30 µM and 25.2 µM | [4] 34.8 µM and 22.1 µM | [6] 51 µM and 42.3 µM | [7] 54.5 µM and 46.2 µM | [8] 46.5 µM and 41.2 µM | [10] 47.6 µM and 50.3 µM | [11] 51.5 µM and 36.1 µM | [12] 39.7 µM | [13] 21.5 µM and 42.7 µM | [14] 46 µM and 39.8 µM
inactive: [3] | [5] | [9] | [12] | [15]

— PubChem BioAssay (EPA / NIEHS)
